This passage reports Potency and activity change, negative = cytotoxicity results from PubChem BioAssay (NCATS).

Records with an inconclusive call do not appear. Unmarked numbers belong to inactive results. The source made the active and inactive calls. Calls follow the shape of the dose curve; as a rule, active = well fitted cell-killing curve with a large enough effect; inconclusive = small, poorly fitted or top-dose-only effect, or effect the other way; inactive = flat fitted curve, though single readings scatter. Where a SMILES comes first, the peptide text is derived from it. [ ]: non-standard residue; d: D form. Ala(indol-2-yl) = N[C@@H](Cc1cc2ccccc2[nH]1)C(=O)O; Aib = CC(C)(N)C(=O)O
% is scaled to controls: 0 for no effect and ±100 for the full control effect; potency is read from the fitted curve at half-maximal effect.

This experiment relates to CASKI. The experiment can be described thus: Primary qHTS to identify gynecologic anti-cancer compounds using libraries of approved drugs and bioactive compounds (AID 1345084). Also: nearly all actives have a fitted effect of over 55% in size. The note with it: Gynecologic cancer cell panel viability, ATPlite luminescence, 48 h; series mostly up to 57.5 µM. The method, boiled down:
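In this quantitative HTS, cell killing is estimated from loss of ATP-dependent luciferase light. Cells see five compound concentrations over a 48 h exposure.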
(In general: Quantitative high-throughput screening tests each substance at several concentrations.)
For `O=C(OC[C@H]1O[C@@H](Oc2ccc(O)cc2CO)[C@H](O)[C@@H](O)[C@@H]1O)c1ccccc1`, the Potency entry was “inactive”.

With `CC(=O)O[C@@H]1[C@@H](O)[C@H]2O[C@@H]3C=C(C)[C@@H](O)C[C@]3(CO)[C@]1(C)[C@]21CO1`, the Potency was 3980 nM (active).

As to `COc1cc2c(c(OC)c1OC)-c1ccc(SC)c(=O)cc1[C@@H](NC(C)=O)CC2`, the Potency entry is “inactive”.

Take `CC(C)(NC(=O)[C@@H](N)Cc1ccc(O)cc1)C(=O)N[C@@H](Cc1cc2ccccc2[nH]1)C(=O)N[C@@H](Cc1ccccc1)C(=O)O` (H-Y[Aib][Ala(indol-2-yl)]F-OH): the activity change, negative = cytotoxicity is 4.29% [at 11.6 µM].

In the case of `C=C1[C@@H](C)[C@H]2[C@H](Cc3ccccc3)NC(=O)[C@]23[C@H](OC(C)=O)/C=C/[C@](C)(O)C(=O)[C@@H](C)C/C=C/[C@H]3[C@@H]1O`, the Potency result was “inactive”.

Regarding `COc1ccc2c3c([nH]c2c1)C(C=C(C)C)N1C(=O)C2CCCN2C(=O)C1C3` (stereo not given), the Potency entry is “inactive”.

Take `CC(=O)OC[C@]12C[C@H](OC(=O)CC(C)C)C(C)=C[C@H]1O[C@@H]1[C@H](O)[C@@H](OC(C)=O)[C@@]2(C)[C@@]12CO2`: the Potency was 199 nM (active).

Take `CN[C@@H]1C[C@H]2O[C@@](C)([C@@H]1OC)n1c3ccccc3c3c4c(c5c6ccccc6n2c5c31)C(=O)NC4`: the Potency was 251 nM (active).

As to `CC1=C[C@H]2O[C@@H]3C[C@H]4OC(=O)/C=C/C=C/C(=O)OCC/C(C)=C/C(=O)OC[C@@]2(CC1)[C@]4(C)[C@]31CO1`, the Potency is 112 nM (active).

In the case of `CC(=O)OC[C@]12C[C@H](OC(=O)CC(C)C)C(C)=C[C@H]1O[C@@H]1[C@H](O)[C@@H](O)[C@@]2(C)[C@]12CO2`, the Potency is 224 nM (active).

`COC1CC(O[C@H]2CC[C@]3(C)C4CC[C@]5(C)[C@@H](C6=CC(=O)OC6)[C@@H](OC(C)=O)C[C@]5(O)C4CC[C@@H]3C2)OC(C)C1O[C@@H]1O[C@H](CO)[C@@H](O)[C@H](O)[C@H]1O` (stereo not given in full): the Potency was 3160 nM (active).

Turning to `Cc1c(Cl)c(OCC(=O)N2CCN(C)CC2)nc2sc(C(=O)NC3CC3)c(N)c12`, the Potency entry was “inactive”.

In the case of `CO[C@H]1[C@H](O)[C@H](O[C@H]2CC[C@]3(C=O)C4CC[C@]5(C)[C@H](C6=CC(=O)OC6)CC[C@]5(O)C4CC[C@@H]3C2)O[C@@H](C)[C@@H]1O` (stereo not given in full), the Potency was 224 nM (active).

Consider `C[C@H]1O[C@@H](O[C@H]2CC[C@]3(C=O)C4CC[C@]5(C)[C@@H](C6=CC(=O)OC6)CC[C@]5(O)[C@@H]4CC[C@]3(O)C2)C[C@@H](O)[C@@H]1O` (stereo not given in full), for which the Potency was 355 nM (active).

In the case of `C[C@]12CC[C@H](O)C[C@H]1CC[C@@H]1[C@@H]2[C@H](O)C[C@]2(C)[C@@H](c3ccc(=O)oc3)CC[C@]12O`, the Potency was 501 nM (active).

For the molecule `C[C@H]1O[C@@H](O[C@H]2CC[C@]3(CO)C4CC[C@]5(C)[C@@H](C6=CC(=O)OC6)CC[C@]5(O)[C@@H]4CC[C@H]3C2)[C@H](O)[C@H](O)[C@@H]1O[C@@H]1O[C@H](CO)[C@@H](O)[C@H](O)[C@H]1O` (stereo not given in full), the Potency was 6310 nM (active).

Regarding `CC1=C[C@H]2O[C@@H]3[C@H](O)[C@@H](O)[C@](C)([C@@]2(CO)C[C@@H]1O)[C@]31CO1`, the Potency was 11200 nM (active).

Consider `C[C@H]1O[C@@H](n2cnc3c(N)ncnc32)C[C@@H]1O`, for which the Potency result was “inactive”.

With `OCc1nnc2n1-c1ccc(Cl)cc1C(c1ccccc1Cl)=NC2`, the Potency entry was “inactive”.

Regarding `CC[C@H]1C2CC3[C@@H]4N(C)c5ccccc5[C@]45C[C@@H]([C@H]2[C@H]5O)N3[C@@H]1O`, the Potency result was “inactive”.

`CC(=O)O[C@H]1CC[C@@]2(CI)C(=CC[C@@H]3[C@@H]2CC[C@]2(C)C(=O)CC[C@@H]32)C1`: the Potency result is “inactive”.

For `C=C1[C@@H](C)[C@H]2[C@H](Cc3ccccc3)NC(=O)[C@]23OC(=O)/C=C/C(=O)CCC[C@@H](C)C/C=C/[C@H]3[C@@H]1O`, the Potency was 15800 nM (active).

As for `C[C@H](CCC(=O)O)C[C@H](C)C[C@H](C)C(=O)/C=C(\O)[C@H](C)C[C@H](C)C/C=C/[C@@H](C)[C@@H](O)[C@@H](C)[C@@H](O)C[C@@H]1CC[C@@](C)([C@H]2CC[C@@](C)([C@@H](C)O)O2)O1`, the Potency entry was “inactive”.

With `C[C@H]1C/C=C/[C@H]2[C@@H]3O[C@]3(C)[C@@H](C)[C@H]3[C@H](Cc4ccccc4)NC(=O)[C@]32OC(=O)O/C=C/[C@@](C)(O)C1=O`, the Potency entry was “inactive”.

In the case of `CC(C)(C)[C@]1(O)C[C@@H]2OC(=O)C[C@@]23C(=O)O[C@@H]2OC(=O)[C@@H](O)[C@]213`, the Potency result was “inactive”.
